# Source: the supplement of paper PMC4022240
# ± gives the standard deviation.
# Assays:
# Experiment in all cases: peptide microarray binding signal (635 nm), min-max normalized on array (fraction of array maximum); higher = stronger binding
# [1] = target: T1, HaloTag-ATRX ADD domain (163-292)
# T1 chain: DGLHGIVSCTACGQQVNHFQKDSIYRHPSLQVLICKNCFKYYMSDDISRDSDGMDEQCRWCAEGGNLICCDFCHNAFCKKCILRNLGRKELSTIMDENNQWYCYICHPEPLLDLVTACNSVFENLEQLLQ
# How it was run: (§1)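 Binding signal is the mean intensity of triplicate spots, min-max scaled within each library. Histone 13-mer peptide–cellulose conjugates were spotted in triplicate on nitrocellulose with a Cy3 tracer and blocked overnight at 4°C. Probing lasted 1 h at 4°C, either with biotin-labelled HaloTag reader fusions (10 nM to 1 μM) and streptavidin-Alexa Fluor 647 or with rabbit histone antibodies (1:10,000 to 1:2,000) and anti-rabbit Alexa 647. An Axon GenePix 4000B read signal at 635 nm and misprints at 532 nm.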
# [2] = target: HaloTag-ING2 PHD (mouse Ing2 200-280)
# How it was run: as §1
# [3] = target: anti-H3K4me3 antibody ab8580
# How it was run: as §1
# [4] = target: anti-H3K9me3 antibody ab8898
# How it was run: as §1
# [5] = peptide region: H3 112-124, peptide modifications: H3K115ac H3K122me1, binder concentration: 1:2,000 dilution
# [6] = peptide region: H3 112-124, peptide modifications: H3K115ac H3K122me1, binder concentration: 1:10,000 dilution
# [7] = peptide region: H3 73-85, peptide modifications: H3K79me2 H3T80ph, binder concentration: 1:2,000 dilution
# [8] = peptide region: H3 73-85, peptide modifications: H3K79me2 H3T80ph, binder concentration: 1:10,000 dilution
# [9] = peptide region: H3 112-124, peptide modifications: H3K115ac H3K122ac, binder concentration: 1:2,000 dilution
# [10] = peptide region: H3 112-124, peptide modifications: H3K115ac H3K122ac, binder concentration: 1:10,000 dilution
# [11] = peptide region: H3 73-85, peptide modifications: H3T80ph, binder concentration: 1:2,000 dilution
# [12] = peptide region: H3 73-85, peptide modifications: H3T80ph, binder concentration: 1:10,000 dilution
# [13] = peptide region: H3 73-85, peptide modifications: H3K79ac H3T80ph, binder concentration: 1:2,000 dilution
# [14] = peptide region: H3 73-85, peptide modifications: H3K79ac H3T80ph, binder concentration: 1:10,000 dilution
# [15] = peptide region: H3 112-124, peptide modifications: H3K115ac H3K122me2, binder concentration: 1:2,000 dilution
# [16] = peptide region: H3 112-124, peptide modifications: H3K115ac H3K122me2, binder concentration: 1:10,000 dilution
# [17] = peptide region: H3 73-85, binder concentration: 1:2,000 dilution
# [18] = peptide region: H3 73-85, binder concentration: 1:10,000 dilution
# [19] = peptide region: H3 50-62, peptide modifications: H3T58ph, binder concentration: 1:2,000 dilution
# [20] = peptide region: H3 50-62, peptide modifications: H3T58ph, binder concentration: 1:10,000 dilution
# [21] = peptide region: H3 50-62, peptide modifications: H3K56me3 H3T58ph, binder concentration: 1:2,000 dilution
# [22] = peptide region: H3 50-62, peptide modifications: H3K56me3 H3T58ph, binder concentration: 1:10,000 dilution
# [23] = peptide region: H3 112-124, peptide modifications: H3K115ac H3R116me1, binder concentration: 1:2,000 dilution
# [24] = peptide region: H3 112-124, peptide modifications: H3K115ac H3R116me1, binder concentration: 1:10,000 dilution
binder,measurement,setting,value
IHAKRVTIMPKDI [H3 112-124 I H A Kac R V T I M P Kme D I],peptide microarray binding signal,"[1]; peptide region: H3 112-124, peptide modifications: H3K115ac H3K122me1, binder concentration: 50 nM",0.00809 ± 8.8e-05
same,peptide microarray binding signal,"[1]; peptide region: H3 112-124, peptide modifications: H3K115ac H3K122me1, binder concentration: 500 nM",0.0164 ± 0.00068
same,peptide microarray binding signal,"[2]; peptide region: H3 112-124, peptide modifications: H3K115ac H3K122me1, binder concentration: 10 nM",0.0183 ± 0.00056
same,peptide microarray binding signal,"[2]; peptide region: H3 112-124, peptide modifications: H3K115ac H3K122me1, binder concentration: 100 nM",0.0281 ± 0.0012
same,peptide microarray binding signal,[3]; [5],0.00164 ± 0.00014
same,peptide microarray binding signal,[3]; [6],0.002054 ± 1.9e-05
same,peptide microarray binding signal,[4]; [5],0.00136 ± 6.1e-05
same,peptide microarray binding signal,[4]; [6],0.00138 ± 1.4e-05
EIAQDFKTDLRFQ [H3 73-85 E I A Q D F Kme2 Tph D L R F Q],peptide microarray binding signal,"[1]; peptide region: H3 73-85, peptide modifications: H3K79me2 H3T80ph, binder concentration: 50 nM",0.00103 ± 3.4e-05
same,peptide microarray binding signal,"[1]; peptide region: H3 73-85, peptide modifications: H3K79me2 H3T80ph, binder concentration: 500 nM",0.000714 ± 1.2e-05
same,peptide microarray binding signal,"[2]; peptide region: H3 73-85, peptide modifications: H3K79me2 H3T80ph, binder concentration: 10 nM",0.002089 ± 1.2e-05
same,peptide microarray binding signal,"[2]; peptide region: H3 73-85, peptide modifications: H3K79me2 H3T80ph, binder concentration: 100 nM",0.000992 ± 1.1e-05
same,peptide microarray binding signal,[3]; [7],0.000283 ± 5.1e-06
same,peptide microarray binding signal,[3]; [8],0.000799 ± 5.8e-05
same,peptide microarray binding signal,[4]; [7],0.000438 ± 1.8e-05
same,peptide microarray binding signal,[4]; [8],0.000634
IHAKRVTIMPKDI [H3 112-124 I H A Kac R V T I M P Kac D I],peptide microarray binding signal,"[1]; peptide region: H3 112-124, peptide modifications: H3K115ac H3K122ac, binder concentration: 50 nM",0.00947 ± 0.0003
same,peptide microarray binding signal,"[1]; peptide region: H3 112-124, peptide modifications: H3K115ac H3K122ac, binder concentration: 500 nM",0.0259 ± 0.00095
same,peptide microarray binding signal,"[2]; peptide region: H3 112-124, peptide modifications: H3K115ac H3K122ac, binder concentration: 10 nM",0.0323 ± 0.0014
same,peptide microarray binding signal,"[2]; peptide region: H3 112-124, peptide modifications: H3K115ac H3K122ac, binder concentration: 100 nM",0.0605 ± 0.013
same,peptide microarray binding signal,[3]; [9],0.00336 ± 0.0003
same,peptide microarray binding signal,[3]; [10],0.00417 ± 0.0002
same,peptide microarray binding signal,[4]; [9],0.00288 ± 0.00013
same,peptide microarray binding signal,[4]; [10],0.00242 ± 9.5e-05
EIAQDFKTDLRFQ [H3 73-85 E I A Q D F K Tph D L R F Q],peptide microarray binding signal,"[1]; peptide region: H3 73-85, peptide modifications: H3T80ph, binder concentration: 50 nM",0.00129 ± 3.8e-05
same,peptide microarray binding signal,"[1]; peptide region: H3 73-85, peptide modifications: H3T80ph, binder concentration: 500 nM",0.00386 ± 0.00022
same,peptide microarray binding signal,"[2]; peptide region: H3 73-85, peptide modifications: H3T80ph, binder concentration: 10 nM",0.00406 ± 0.00014
same,peptide microarray binding signal,"[2]; peptide region: H3 73-85, peptide modifications: H3T80ph, binder concentration: 100 nM",0.000921
same,peptide microarray binding signal,[3]; [11],0.000547 ± 3.5e-05
same,peptide microarray binding signal,[3]; [12],0.000685 ± 7.2e-06
same,peptide microarray binding signal,[4]; [11],0.00186 ± 2e-05
same,peptide microarray binding signal,[4]; [12],0.00127 ± 4.6e-05
EIAQDFKTDLRFQ [H3 73-85 E I A Q D F Kac Tph D L R F Q],peptide microarray binding signal,"[1]; peptide region: H3 73-85, peptide modifications: H3K79ac H3T80ph, binder concentration: 50 nM",0.000721 ± 1.1e-05
same,peptide microarray binding signal,"[1]; peptide region: H3 73-85, peptide modifications: H3K79ac H3T80ph, binder concentration: 500 nM",0.00171 ± 4.6e-05
same,peptide microarray binding signal,"[2]; peptide region: H3 73-85, peptide modifications: H3K79ac H3T80ph, binder concentration: 10 nM",0.00221 ± 4.4e-05
same,peptide microarray binding signal,"[2]; peptide region: H3 73-85, peptide modifications: H3K79ac H3T80ph, binder concentration: 100 nM",0.000638 ± 7.1e-06
same,peptide microarray binding signal,[3]; [13],0.000491 ± 2.4e-05
same,peptide microarray binding signal,[3]; [14],0.000628 ± 1.8e-05
same,peptide microarray binding signal,[4]; [13],0.000951 ± 3.6e-05
same,peptide microarray binding signal,[4]; [14],0.000865 ± 1.8e-05
IHAKRVTIMPKDI [H3 112-124 I H A Kac R V T I M P Kme2 D I],peptide microarray binding signal,"[1]; peptide region: H3 112-124, peptide modifications: H3K115ac H3K122me2, binder concentration: 50 nM",0.00668 ± 0.00012
same,peptide microarray binding signal,"[1]; peptide region: H3 112-124, peptide modifications: H3K115ac H3K122me2, binder concentration: 500 nM",0.0132 ± 0.00064
same,peptide microarray binding signal,"[2]; peptide region: H3 112-124, peptide modifications: H3K115ac H3K122me2, binder concentration: 10 nM",0.0198 ± 0.004
same,peptide microarray binding signal,"[2]; peptide region: H3 112-124, peptide modifications: H3K115ac H3K122me2, binder concentration: 100 nM",0.0271 ± 0.0018
same,peptide microarray binding signal,[3]; [15],0.00159 ± 0.00013
same,peptide microarray binding signal,[3]; [16],0.00211 ± 5.8e-05
same,peptide microarray binding signal,[4]; [15],0.00169 ± 0.00021
same,peptide microarray binding signal,[4]; [16],0.00133 ± 4e-05
EIAQDFKTDLRFQ [H3 73-85 E I A Q D F K T D L R F Q],peptide microarray binding signal,"[1]; peptide region: H3 73-85, binder concentration: 50 nM",0.0048 ± 0.00013
same,peptide microarray binding signal,"[1]; peptide region: H3 73-85, binder concentration: 500 nM",0.0155 ± 0.00056
same,peptide microarray binding signal,"[2]; peptide region: H3 73-85, binder concentration: 10 nM",0.008 ± 0.00096
same,peptide microarray binding signal,"[2]; peptide region: H3 73-85, binder concentration: 100 nM",0.00248 ± 6.3e-05
same,peptide microarray binding signal,[3]; [17],0.000264 ± 5.6e-06
same,peptide microarray binding signal,[3]; [18],0.00228 ± 0.0003
same,peptide microarray binding signal,[4]; [17],0.00308 ± 0.00021
same,peptide microarray binding signal,[4]; [18],0.00236 ± 6.4e-05
EIRRYQKSTELLI [H3 50-62 E I R R Y Q K S Tph E L L I],peptide microarray binding signal,"[1]; peptide region: H3 50-62, peptide modifications: H3T58ph, binder concentration: 50 nM",0.000784 ± 1.1e-05
same,peptide microarray binding signal,"[1]; peptide region: H3 50-62, peptide modifications: H3T58ph, binder concentration: 500 nM",0.00119 ± 3e-05
same,peptide microarray binding signal,"[2]; peptide region: H3 50-62, peptide modifications: H3T58ph, binder concentration: 10 nM",0.00209 ± 3.2e-05
same,peptide microarray binding signal,"[2]; peptide region: H3 50-62, peptide modifications: H3T58ph, binder concentration: 100 nM",0.000425 ± 4.9e-06
same,peptide microarray binding signal,[3]; [19],0.000151 ± 3.3e-06
same,peptide microarray binding signal,[3]; [20],0.000114 ± 1.3e-06
same,peptide microarray binding signal,[4]; [19],0.0006041 ± 5.5e-06
same,peptide microarray binding signal,[4]; [20],0.000519 ± 5.6e-06
EIRRYQKSTELLI [H3 50-62 E I R R Y Q Kme3 S Tph E L L I],peptide microarray binding signal,"[1]; peptide region: H3 50-62, peptide modifications: H3K56me3 H3T58ph, binder concentration: 50 nM",0.0015 ± 4e-05
same,peptide microarray binding signal,"[1]; peptide region: H3 50-62, peptide modifications: H3K56me3 H3T58ph, binder concentration: 500 nM",0.00129 ± 3.6e-05
same,peptide microarray binding signal,"[2]; peptide region: H3 50-62, peptide modifications: H3K56me3 H3T58ph, binder concentration: 10 nM",0.00281 ± 8.3e-05
same,peptide microarray binding signal,"[2]; peptide region: H3 50-62, peptide modifications: H3K56me3 H3T58ph, binder concentration: 100 nM",0.0017 ± 4.6e-05
same,peptide microarray binding signal,[3]; [21],0.00109 ± 3.3e-05
same,peptide microarray binding signal,[3]; [22],0.000799 ± 2.2e-05
same,peptide microarray binding signal,[4]; [21],0.00261 ± 0.0003
same,peptide microarray binding signal,[4]; [22],0.001211 ± 1.2e-05
IHAKRVTIMPKDI [H3 112-124 I H A Kac Rme V T I M P K D I],peptide microarray binding signal,"[1]; peptide region: H3 112-124, peptide modifications: H3K115ac H3R116me1, binder concentration: 50 nM",0.0108 ± 0.00025
same,peptide microarray binding signal,"[1]; peptide region: H3 112-124, peptide modifications: H3K115ac H3R116me1, binder concentration: 500 nM",0.0193 ± 0.00083
same,peptide microarray binding signal,"[2]; peptide region: H3 112-124, peptide modifications: H3K115ac H3R116me1, binder concentration: 10 nM",0.0322 ± 0.0019
same,peptide microarray binding signal,"[2]; peptide region: H3 112-124, peptide modifications: H3K115ac H3R116me1, binder concentration: 100 nM",0.0449 ± 0.0042
same,peptide microarray binding signal,[3]; [23],0.00519 ± 0.0005
same,peptide microarray binding signal,[3]; [24],0.00542 ± 0.00027
same,peptide microarray binding signal,[4]; [23],0.00293 ± 0.00034
same,peptide microarray binding signal,[4]; [24],0.00254 ± 3.9e-05
